Data published in PubChem BioAssay.
Activity calls are given as the source filed them.

Key:
[1] = target: Albumin (Bos taurus) (UniProt P02769); assay: compounds binding labelled BSA control protein – biochemical, small-molecule microarray, Alexa647 label, 635/667 nm fluorescence, artefact control for SMM control protein annotation, profiling panel (AID 1118); details: BSA-A647 binding, fluorescence 635 nm, higher = more signal;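 also: score merges 667 nm emission intensity and signal-to-noise per printed compound spot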
[2] = probe aXIP binding to arrayed compounds – biochemical, NeuroSMM set, 635/667 nm fluorescence, primary screen (AID 1119); details: small-molecule microarray, higher = more signal, called active from +8 up or from −8 down;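 also: probe is the protein aXip251-270 applied at 1 µg/mL to compound-printed slides; binding of probe to printed compounds measured as 667 nm fluorescence plus signal to noise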
[3] = probe aNOTCH3 binding on compound microarray – biochemical, small-molecule microarray, 635/667 nm fluorescence, primary screen (AID 1120); details: higher = more signal;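 also: probe is a biotin-tagged antibody raised against NOTCH3 rather than NOTCH3 protein; score merges spot fluorescence near 667 nm with spot signal to noise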
[4] = probe aNOTCH2 binding on compound microarray – biochemical, small-molecule microarray, 635/667 nm fluorescence, primary screen (AID 1121); details: higher = more signal;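 also: score merges feature fluorescence read at 667 nm with its signal to noise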
[5] = target: Carbonic anhydrase 2 (Homo sapiens) (UniProt P00918); assay: compounds binding carbonic anhydrase 2 – biochemical, small-molecule microarray, Alexa647-labelled CAII, profiling panel (AID 1122); details: CAII-A647 binding fluorescence, higher = more signal
[6] = COS7 lysate on small-molecule microarray, probe aHis, 635 nm (AID 1123); details: COS7 cell lysate, fluorescence, higher = more signal;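 also: z-score combines 667nm fluorescence intensity with signal-to-noise per printed compound spot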
[7] = probe aLAP1 signal on lysate-treated microarray – cell lysate, small-molecule microarray, COS7 lysate, primary screen (AID 1124); details: probe aLAP1, fluorescence, higher = more signal;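 also: lysate comes from COS7 cells expressing LAP1 and is applied at 0.3 µg/mL; score merges spot fluorescence near 667 nm with signal-to-noise over triplicate slides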
[8] = tested on: Sam68 (KHDRBS1); assay: compounds binding KHDRBS1 protein – biochemical, small-molecule microarray, 635 nm fluorescence, primary screen (AID 1125); details: higher = more signal;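 also: score merges 667 nm channel intensity with signal to noise over triplicate slides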
[9] = tested on: Chordin-like protein 2 (CHRDL2); assay: compounds binding chordin-like 2 – biochemical, small-molecule microarray, 635 nm fluorescence, primary screen (AID 1126); details: fluorescence 635 nm, higher = more signal;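 also: printed compound slides probed with Chrdl2 protein at 4 µg/mL for 1 h at 4 C; score merges 667 nm emission intensity with signal to noise over three replicate slides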
[10] = target: Concanavalin-A (Canavalia ensiformis) (UniProt P02866); assay: compounds binding concanavalin A lectin – biochemical, small-molecule microarray, Alexa647 label, 635 nm, artefact control for SMM control protein annotation, primary screen (AID 1127); details: ConA-A647 binding fluorescence, higher = more signal;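 also: z combines 667 nm emission intensity with signal-to-noise across three replicate slides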
Chain of Concanavalin-A (Canavalia ensiformis) (P02866 whole entry, looked up): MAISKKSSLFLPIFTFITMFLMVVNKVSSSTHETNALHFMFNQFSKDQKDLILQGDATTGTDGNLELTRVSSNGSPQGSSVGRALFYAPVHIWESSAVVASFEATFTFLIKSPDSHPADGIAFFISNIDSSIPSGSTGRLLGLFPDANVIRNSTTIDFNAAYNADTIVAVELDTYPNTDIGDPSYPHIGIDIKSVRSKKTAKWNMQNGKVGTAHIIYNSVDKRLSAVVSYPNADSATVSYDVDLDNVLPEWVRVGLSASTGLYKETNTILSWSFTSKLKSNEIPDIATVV

Chain of Albumin (Bos taurus) (P02769 whole entry, looked up): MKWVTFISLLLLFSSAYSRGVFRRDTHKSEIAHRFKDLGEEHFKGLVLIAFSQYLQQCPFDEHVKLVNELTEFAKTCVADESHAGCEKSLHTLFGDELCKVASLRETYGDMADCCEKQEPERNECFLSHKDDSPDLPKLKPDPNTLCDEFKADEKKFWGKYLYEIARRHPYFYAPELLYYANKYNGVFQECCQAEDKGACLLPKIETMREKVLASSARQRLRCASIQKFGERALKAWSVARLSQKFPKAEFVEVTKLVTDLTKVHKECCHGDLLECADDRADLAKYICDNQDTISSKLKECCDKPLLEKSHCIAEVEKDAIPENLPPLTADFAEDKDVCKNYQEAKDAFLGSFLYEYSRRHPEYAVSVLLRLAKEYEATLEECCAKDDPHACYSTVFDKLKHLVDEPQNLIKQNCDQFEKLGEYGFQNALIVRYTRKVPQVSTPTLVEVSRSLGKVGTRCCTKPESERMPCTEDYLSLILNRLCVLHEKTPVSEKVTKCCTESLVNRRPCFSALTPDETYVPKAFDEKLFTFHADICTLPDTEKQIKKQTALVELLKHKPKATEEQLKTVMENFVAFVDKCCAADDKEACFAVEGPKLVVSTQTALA

Row | SMILES | composite z-score [1] | composite Z-score [2] | composite z-score [3] | composite z-score [4] | composite z-score [5] | composite z-score [6] | composite z-score [7] | composite z-score [8] | composite z-score [9] | composite z-score [10]
1 | CC(=O)NCCCC[C@@H]1NC(=O)[C@@H]2C[C@H](C(=O)NCCCC[N+](C)(C)C)[C@H](c3cccc(OCCO)c3)N2C1=O | -0.134 | 0.0725 (inactive) | 0.0426 | -0.125 | 0.799 | 0.661 | 0.331 | -1.33 | 0.349 | -0.0028
2 | [N-]=[N+]=Nc1ccccc1[C@H]1OC(c2ccc(OCCCO)cc2)=N[C@@]1(Cc1ccccc1)C(=O)NCc1ccccc1 | 0.713 | 1.76 (inactive) | 0.256 | -0.0714 | 0.497 | 1.46 | 0.112 | 1.31 | 0.125 | 1.02
3 | O=C1O[C@@H](c2ccccc2)[C@@H](c2ccccc2)N2[C@@H](c3ccc(O)cc3)[C@]3(C(=O)Nc4ccc(C#CC5=CCCCC5)cc43)[C@@H](C(=O)Nc3nc4ccccc4s3)[C@H]12 | 0.787 | -0.199 (inactive) | 0.887 | 0.47 | 0.58 | 2.03 | 0.784 | 1.29 | 0.842 | 1.1
4 | COc1ccc([Si](C)(C)[C@H]2[C@H](CCn3cc(CCO)nn3)O[C@@]3(C(=O)N(Cc4cccc(N5C(=O)c6cccc7cccc5c67)c4)c4ccccc43)[C@@H]2C)cc1 | 0.451 | 0.525 (inactive) | 0.0311 | -0.0974 | 0.584 | 0.791 | 1.65 | 1.22 | 0.438 | 1.11
5 | COC(=O)C(CC#Cc1ccc2c(c1)[C@]1(C(=O)N2)[C@H](c2ccc(O)cc2)N2[C@H](c3ccccc3)[C@H](c3ccccc3)OC(=O)[C@H]2[C@@H]1C(=O)O)C(=O)OC | 0.587 | 0.877 (inactive) | 0.18 | -0.0891 | 0.766 | 1.07 | 0.308 | 0.318 | -0.3 | 0.819
6 | COC(=O)[C@@]1(Cc2ccccc2)[C@H]2c3cc(C(=O)N(C)C)n(Cc4ccc(O)c(OC)c4)c3C[C@H]2CN1C(=O)c1ccccc1 | 0.955 | 0.403 (inactive) | 0.808 | -0.246 | 0.759 | 2.17 | 0.091 | 0.507 | -0.629 | 1.1
7 | COCCCNC(=O)[C@@]1(Cc2ccccc2CN=[N+]=[N-])N=C(c2ccc(OCCCO)cc2)O[C@H]1c1ccccc1N=[N+]=[N-] | 0.778 | 0.397 (inactive) | 0.303 | 0.168 | 0.421 | 2.43 | 0.656 | 1.02 | -0.379 | 1.04
8 | C=C(CCCC)/C(=C/C[C@@H](OC(=O)c1ccncc1)c1ccccc1OCCO)c1cc(C(=O)OC)ccc1OC | 0.865 | -0.0662 (inactive) | 0.125 | -0.0317 | 0.616 | 1.28 | 0.902 | 1.25 | -0.0027 | -0.251
9 | C=C(COC)/C(=C/C[C@@H](OC(=O)c1ccncc1)c1cccc(OCCO)c1)c1cc(C(=O)OC)ccc1OC | -0.431 | 0.135 (inactive) | 0.0297 | -0.147 | 0.646 | -0.0596 | 0.996 | 1.24 | 0.699 | 0.206
10 | O=C(Nc1cc(Br)ccc1C(=O)NCc1cccc(O)c1)c1ccccc1 | 0.8 | -0.0662 (inactive) | 0.151 | -0.0901 | 0.62 | 0.891 | 0.808 | 0.778 | 0.279 | 1.18
11 | C=C(/C(=C/C[C@@H](OC(C)=O)c1ccccc1OCCO)c1cnc2ccccc2c1)C(C)C | 0.23 | 1.17 (inactive) | -0.0784 | -0.0859 | 0.571 | 0.503 | -0.0618 | 0.778 | 0.474 | 0.871
12 | COC(=O)[C@@]1(Cc2ccccc2)[C@H]2c3cc(C(=O)N4CCCC4)n(CCO)c3C[C@H]2CN1C(=O)c1ccccc1 | 1.03 | 1.61 (inactive) | 1.37 | 0.853 | 0.841 | 2.35 | 1.41 | 1 | 0.443 | 0.886
13 | COCCCNC(=O)[C@@H]1c2ccccc2C(=O)N(Cc2cc(F)cc(C(F)(F)F)c2)[C@H]1c1ccc(CO)cc1 | -0.146 | 0.147 (inactive) | -0.388 | -0.0826 | 0.761 | -0.838 | -0.438 | -1.24 | -1.24 | -0.265
14 | C[N+](C)(C)CCCC[C@@H]1NC(=O)[C@@H]2C[C@H](C(=O)O)[C@H](c3cccc(OCCO)c3)N2C1=O | -1.33 | 1.31 (inactive) | -0.324 | 0.0022 | 0.49 | 0.64 | 0.303 | -0.0913 | 0.451 | 1.02
15 | CC(C)CCC[C@@H](C)[C@H]1CC[C@@]2(C)C3=C(CC[C@]12C)[C@@]1(C)CC[C@H](OC(=O)C(C)(C)C)C(C)(C)C1CC3 (stereo not given in full) | -0.0648 | -0.598 (inactive) | -0.0396 | -0.191 | -0.0485 | 1.25 | -0.0838 | 0.657 | 0.547 | 0.632
16 | CC(C)(C)OC(=O)CC[C@@]1(C(=O)N2CCCCC2)N=C(c2ccc(OCCCO)cc2)O[C@@H]1c1ccccc1N=[N+]=[N-] | 0.943 | -0.15 (inactive) | 0.4 | 0.127 | 0.775 | 2.94 | 1.58 | 1.29 | 0.142 | 1.17

Row | SMILES | composite z-score [1] | composite Z-score [2] | composite z-score [3] | composite z-score [4] | composite z-score [5] | composite z-score [6] | composite z-score [7] | composite z-score [8] | composite z-score [9] | composite z-score [10]
17 | CC(C)CCC[C@@H](C)[C@H]1CC[C@@]2(C)C3=C(CC[C@]12C)[C@@]1(C)CC[C@H](OC(=O)c2ccc(N)cc2)C(C)(C)C1CC3 (stereo not given in full) | 0.0881 | -0.196 (inactive) | 0.0406 | -0.207 | 0.0778 | -0.221 | -0.252 | 0.401 | 0.456 | 0.462
18 | CCCC[C@@H](O)C1=C(COc2ccccc2)Cn2c(=O)n(-c3ccccc3)c(=O)n2[C@H]1CO | -0.0711 | -0.116 (inactive) | -0.187 | -0.148 | -0.0781 | 0.725 | 0.148 | -0.247 | 0.0826 | -0.494
19 | [N-]=[N+]=Nc1ccccc1[C@@H]1OC(c2ccc(OCCCO)cc2)=N[C@]1(CCS(=O)(=O)c1ccccc1)C(=O)NCc1ccccc1 | 0.976 | 1.08 (inactive) | 0.752 | 0.38 | 0.749 | 2.86 | 0.48 | 1.29 | -0.612 | 1.11
20 | COCCOC(=O)N1C(=O)[C@@]2(c3cc(C#CC4(O)CCCCCC4)ccc31)[C@H](C(=O)N1CCc3cc(OC)c(OC)cc3C1)[C@H]1C(=O)O[C@H](c3ccccc3)[C@H](c3ccccc3)N1[C@@H]2c1ccccc1OCCO | -0.499 | 0.141 (inactive) | 0.382 | 0.0521 | 0.435 | 0.29 | 0.221 | 1.29 | 1.02 | 1.17
21 | CCOC(=O)C1=CC[C@@H](c2ccccc2)N(S(=O)(=O)c2ccc(C)cc2)[C@H]1C=C(C)C | 0.856 | 0.325 (inactive) | 0.31 | -0.0209 | 0.491 | 2.14 | 0.149 | 1.3 | 0.542 | 0.947
22 | O=C1C[C@@](C(=O)O)(c2ccc([N+](=O)[O-])cc2)[C@@H](c2ccc(CO)cc2)N1CC12CC3CC(CC(C3)C1)C2 | 0.656 | -0.261 (inactive) | 0.18 | 0.0362 | 0.46 | 1.74 | 0.611 | 1.19 | -0.346 | 0.687
23 | CC(C)(C)OC(=O)CC[C@@]1(C(=O)N2CCCCC2)N=C(c2ccc(OCCCO)cc2)O[C@@H]1c1ccccc1CN=[N+]=[N-] | 1.03 | 0.18 (inactive) | 0.359 | 0.13 | 0.597 | 2.99 | 0.639 | 1.29 | -0.813 | 1.18
24 | COC(=O)[C@@]1(Cc2ccccc2)[C@H]2c3cc(C(=O)N(C)C)n(Cc4ccccn4)c3C[C@H]2CN1C(=O)c1ccccc1 | 0.723 | 0.146 (inactive) | 0.127 | 0.269 | 0.971 | 3.31 | 1.22 | 1.03 | -1.4 | 1.08
25 | CCCC[C@H]1OB(O)C[C@H]2C1=C(COc1ccccc1)Cn1c(=O)n(-c3ccccc3)c(=O)n12 | 0.196 | 0.131 (inactive) | 0.0705 | -0.114 | 0.247 | 1.1 | 0.0367 | 1.14 | 0.357 | 0.501
26 | COC(=O)[C@@]1(Cc2ccc(F)cc2)[C@@H]2[C@@H](CC(=O)[C@H]2CC(=O)C(=O)N2CCCC2)CN1C(=O)c1ccccc1 | 1.08 | 0.304 (inactive) | 0.506 | 0.239 | 0.603 | 3.17 | 0.552 | 1.3 | -0.232 | 1.16
27 | CCCC=C(CCC)[C@@H](NS(=O)(=O)c1cccc2cccnc12)c1ccc(C(=O)OC)cc1 | -0.207 | 0.242 (inactive) | 2.12 | 1.16 | 0.771 | 0.313 | 0.392 | 0.287 | 0.599 | 0.782
28 | C/C=C/[C@@H](CCn1cc([C@H](O)c2ccccc2)nn1)[Si](C)(C)c1ccc(OC)cc1 | -0.91 | 2.17 (inactive) | -0.367 | -0.195 | -0.105 | 1.15 | 0.614 | -0.123 | 0.0697 | -0.333
29 | COc1ccc(C(=O)Nc2ccc3c(c2)[C@]2(O[C@@H](CCO)[C@H]([Si](C)(C)c4ccc(OC)cc4)[C@H]2C)C(=O)N3Cc2ccccc2)cc1 | -0.58 | 0.131 (inactive) | -0.242 | -0.135 | 0.0277 | -0.0175 | -0.352 | 1.01 | 0.845 | 0.908
30 | CC(C)CN1C(=O)[C@@]2(Cc3ccccc31)c1ccccc1C(=O)N(Cc1ccccc1)[C@H]2c1ccc(CO)cc1 | 0.488 | 0.671 (inactive) | -0.197 | -0.138 | 0.441 | 0.179 | 0.254 | -1.72 | -1.03 | -0.616
31 | [N-]=[N+]=NCc1ccccc1C[C@@]1(C(=O)NCCN2CCOCC2)N=C(c2ccc(OCCCO)cc2)O[C@@H]1c1ccccc1CN=[N+]=[N-] | 0.511 | -0.0957 (inactive) | 0.338 | 0.12 | 0.568 | 2.23 | 0.0232 | 1.31 | 0.139 | 1.06
32 | CC(C)(C)OC(=O)CC[C@]1(C(=O)O)COC(c2ccc(OCCCO)cc2)=N1 | 0.374 | -0.0004 (inactive) | 0.102 | -0.0966 | 0.803 | 1.11 | -0.156 | -1.05 | -1.92 | 0.135
